The whole screen tested about 300,000 compounds, of which about 480 (0.16%) were called active. A selection follows. Potency and affinity values are given separately. Unmarked numbers belong to inactive results.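 How the source made its calls: active means inhibition over 29.93%, a cutoff 3 SD above the screen mean, later confirmed by dose response; inconclusive means inhibition over 29.93% but no dose response follow-up; inactive means inhibition at most 29.93% or unconfirmed.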 Peptide text beside a SMILES is read from it. * marks the point of attachment. Boc = CC(C)(C)OC(=O)*

The assay can be described thus: inhibitors of PhoP regulon expression, primary screen, Salmonella Typhimurium, GFP reporter (AID 1863).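 Further: 0% = low Mg2+ inducing control and 100% = high Mg2+ repressing control.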 The following applies: S. Typhimurium PhoP-regulated promoter GFP reporter, 4 h; at 50 µM; stronger effect = higher value.
As for `CN1CCN(c2c(F)cc3c(=O)c(C(=O)O)cn4c3c2SCC4)CC1`, the inhibition was -8.39%.
Consider `CCN(CC)CCCNC(=O)c1c(O)c2cc(F)cc3c2n(c1=O)C(C)CC3` (stereo not drawn), for which the inhibition was 8.52%.
As for `CC1CCc2cc(F)cc3c(O)c(C(=O)NCCN(C)C)c(=O)n1c23` (stereo not drawn), the inhibition was 2.46%.
On to `O=C(c1cncc(Br)c1)N1CCN(S(=O)(=O)c2ccccc2C(F)(F)F)CC1`, for which the inhibition was -1.26%.
Consider `Cc1ccc(C(=O)N/C(=C\c2cccnc2)C(=O)N2CCCC2)cc1`, for which the inhibition is -6.95%.
To `Cc1ccc(C2=Nc3ccccc3NC(C)(c3ccc(C)o3)C2)o1` (stereo not drawn) belongs -5.88%; to `Cc1nnsc1S(=O)c1ccc(Cl)c(Cl)c1` (stereo not drawn), 3.99%.
To `N#Cc1ccccc1CSCCNC(=O)Cc1c(F)cccc1Cl` belongs -5.66%; to `COc1cccc(Cn2c(C3CC3)nc3ccc(NC(=O)c4ccco4)cc3c2=O)c1`, -9.67%; to `Cc1ccc(-c2nn(-c3ccccc3)cc2CSC(=N)N)cc1`, 2.16%.
To `O=C(O)Cc1cn(-c2ccccc2)nc1-c1ccccc1` belongs -1.05%; to `OCc1cn(-c2ccccc2)nc1-c1ccc(Br)cc1`, -1.5%; to `OCc1cn(-c2ccccc2)nc1-c1ccc(-c2nn(-c3ccccc3)cc2CO)cc1`, 14.7%.
Regarding `CC1=Nn2c(nc3sc4c(c3c2=O)CCCC4)SC1`, the inhibition is -2.64%.
On to `Cc1cnc(NC(=O)c2ccncc2)s1`, for which the inhibition was 1.84%.
As for `C=CCOC(=O)C1=C[C@@H](c2ccc(Br)cc2)[C@H](CCCO)[C@@H](OCC)O1`, the figure is -3.82%; as for `COc1cc(NS(=O)(=O)c2ccc(NS(=O)(=O)c3ccc(C)cc3)cc2)nc(OC)n1`, 12.1%; as for `COCC(=O)Nc1ccc(N2CCN(c3ccccc3)CC2)c(F)c1`, 21.5%.
On to `Cc1ccc(SCCc2ccc(C)nc2)cc1`, for which the inhibition was 9.59%.
On to `COCCCNC(=S)NNC(=O)c1ccccn1`, for which the inhibition was 8.59%.
As for `CCNC(=S)NNC(=O)c1ccccc1Cl`, the figure is 8.03%; as for `C=CCOC(=O)C1=C(C)NC(SCC(=O)Nc2nccs2)=C(C#N)C1c1cccs1` (stereo not drawn), -14.1%.
Regarding `CCOC(=O)Cn1cnc2sc(C(=O)OC)c(C)c2c1=O`, the inhibition is -1.36%.
As to `Cc1ccc(NC(=O)Nc2ccccc2)cc1[N+](=O)[O-]`, the inhibition is -2.21%.
To `O=C(CCS(=O)(=O)c1ccccc1)Nc1ncc([N+](=O)[O-])s1` belongs 11.2%.
Take `O=C(Nc1ccc(Cl)c(Cl)c1)Nc1ccccn1`: the inhibition is 8.31%.
To `O=C(Nc1ccc(Cl)c(Cl)c1)Nc1ccccc1C(=O)O` belongs 4.95%; to `O=C(Nc1ncc([N+](=O)[O-])s1)c1ccccc1Br`, -1.22%; to `O=C(Nc1ccccc1)Nc1ccc(F)c([N+](=O)[O-])c1`, 8.9%.
As for `CCN(CC)P(=O)(c1ccccc1)c1c(C)nc2ccccn12` (stereo not drawn), the figure is -1.09%.
To `CC12CCC(C(=O)NC3CCCC3)(CC1=O)C2(C)C` (stereo not drawn) belongs -12.7%; to `COc1ccc(-c2nnn(CC(=O)N(CC3CCCO3)C(C(=O)NC(C)(C)C)c3ccco3)n2)cc1OC` (stereo not drawn), 2.77%.
For the compound `COCCCNC(=O)CN(c1cc(Cl)cc(Cl)c1)S(C)(=O)=O`, the inhibition was -4.71%.
Consider `N#CCOc1nc(N2CCOCC2)nc(N2CCOCC2)n1`, for which the inhibition was -1.4%.
`COc1ccc(CN(CC(=O)NCC2CCCO2)C(=O)CNS(=O)(=O)c2ccc(C)cc2)cc1` (stereo not drawn): the inhibition is -1.33%.
To `CC(NC(=O)C1CCN(S(=O)(=O)c2ccc3nc4c(c(C(=O)O)c3c2)CCCC4)CC1)c1ccccc1` (stereo not drawn) belongs -8.3%.
`CCN(CC)S(=O)(=O)c1ccc(OC)c(NS(=O)(=O)Cc2ccccc2)c1`: the inhibition was 6.46%.
As for `O=C(O)c1cccc(Nc2ncnc3sccc23)c1`, the figure is -0.32%; as for `COc1ccccc1N1CCN(CC(=O)c2c(C)[nH]c3cc(C)ccc23)CC1`, -0.55%.
For the compound `CC(C)c1nnc(NC(=O)c2ccc(S(=O)(=O)N3CCOCC3)cc2)s1`, the inhibition was -9.01%.
To `O=C(NCCC1=CCCCC1)c1ccc2c(c1)N(Cc1ccccc1)C(=O)CS2` belongs 6.9%; to `CCOC(=O)c1ccc2c(c1)n(CC)c(/C=C/N(C)c1ccccc1)[n+]2CC`, -11%.
Take `CCn1c(/C=C/N(C)c2ccccc2)[n+](CC)c2ccc(Cl)cc21`: the inhibition was -2.39%.
Consider `COc1ccc(C(=O)N2CCN(Cc3ccccc3)CC2)cc1[N+](=O)[O-]`, for which the inhibition is -3.7%.
To `O=C(NCCCn1ccnc1)c1ccc(Br)cc1` belongs 12.6%.
To `Oc1c(Cl)cc(CN2CCCCC2)c2cccnc12` belongs 14.1%.
As for `Cc1ccc(S(=O)(=O)Nc2ccc(O)c3cccnc23)cc1`, the figure is 6.3%; as for `Cc1ccc(S(=O)(=O)Nc2ccc(O)c3ncccc23)cc1`, 10.5%; as for `O=C(Oc1ccc(Cl)c2cccnc12)c1ccco1`, 19.6%.
For `O=C(Oc1c(Cl)cc(Cl)c2cccnc12)c1cccs1`, the inhibition was 14.3%.
Turning to `Oc1c(I)cc(I)c2cccnc12`, the inhibition is -1.32%.
To `Clc1cc2cccnc2c2ccccc12` belongs 2.15%.
As for `O=c1oc2ccccc2c(O)c1Cc1cc(Cl)c2cccnc2c1O`, the figure is -10%; as for `CCC(=O)c1cc2c(cc1NC(=O)c1ccccc1)OCCO2`, 5.62%.
As for `CN(C)S(=O)(=O)c1ccc(N2CCCC2)c(C(=O)Nc2nc(-c3ccc(F)c(F)c3)cs2)c1`, the figure is 3.09%; as for `Cc1ccc(CN2C(=O)NC(Cc3c[nH]c4ccccc34)C2=O)cc1` (stereo not drawn), 4.26%.
Turning to `COC(=O)c1cc(NC(=O)CC2SCCNC2=O)cc(C(=O)OC)c1` (stereo not drawn), the inhibition is -10.7%.
As for `COc1ccc(/C=N/Nc2cc(N(C)C)nc(N(C)C)n2)cc1`, the inhibition is -15.8%.
As for `CC(C)(C)c1ccc(C(=O)N2CCC(C(=O)NCc3ccncc3)CC2)cc1`, the inhibition is -6.15%.
To `O=C(NCc1cccs1)c1cc(S(=O)(=O)N2CCCCC2)ccc1Cl` belongs 2.07%; to `COc1cc(C(=O)NCc2cccc3ccccc23)ccc1OCc1ccccc1`, -2.04%; to `COc1ccc(/C(N)=N/O)c(OC)c1`, -1.42%.
Take `Nc1ccc(-n2ccnc2)cc1`: the inhibition is 1.57%.
As for `CCCCOc1ccc(CSC(=N)N)cc1Cl`, the figure is 0.89%.
With `COc1ccc(Br)cc1CSC(=N)N`, the inhibition is 5.81%.
As for `CCCOc1ccc(Br)cc1CSC(=N)N`, the inhibition is 55.8%.
As for `COc1ccc(CSC(=N)N)cc1[N+](=O)[O-]`, the figure is 5.38%; as for `CCOc1ccc(CSC(=N)N)cc1[N+](=O)[O-]`, 41%; as for `CCOc1ccc(Br)cc1CSC(=N)N`, 26.3%.
Turning to `C/C(=N\NC(=O)CNC(=O)c1ccc(F)cc1)c1ccco1`, the inhibition was 4.52%.
Take `Cc1ccc(NC(=O)N[C@@H](CC(C)C)C(=O)O)c(C)c1`: the inhibition is -7.38%.
As for `O=C(NCc1ccccn1)Nc1ccccc1Cl`, the figure is -6.1%; as for `CCN(CCN1CCCC1)C(=O)C1CCC(=O)N(CCCN2CCOCC2)C1` (stereo not drawn), 2.18%; as for `CCCCCCn1c(N2CCCC2)nc2c1c(=O)[nH]c(=O)n2C`, 2.66%.
To `O=C1CCCN1CCCNS(=O)(=O)c1ccccc1` belongs 10.7%; to `Cc1cc(C)nc(N/C(=N\S(=O)(=O)Cc2ccccc2)Nc2cccc(Cl)c2C)n1`, 8.54%.
In the case of `CC(C)CC(NC(=O)OC(C)(C)C)C(=O)NC(C(=O)N1CCCC1C(N)=O)C(C)C` (stereo not drawn) (Boc-Leu-Val-Pro-NH2; configuration not given here), the inhibition is -6.98%.
As for `CC(C)(C)OC(=O)N1CCC[C@@H]1CO`, the figure is 1.69%; as for `CCCC(=O)N1CC(=O)Nc2ccc(C)cc2C1c1ccccc1` (stereo not drawn), -6.57%; as for `S=C(NCc1ccccc1)N1CCCCC1`, 0.84%.
To `O=S(=O)(NCC(c1ccc2c(c1)OCO2)N1CCOCC1)c1ccc(Cl)cc1` (stereo not drawn) belongs -2.72%; to `CC(=O)c1c(C)n([O-])c2ccc(C)cc2[n+]1=O`, 0.85%.
`O=[n+]1c2c(n([O-])c3cc(F)c(F)cc31)CCCC2`: the inhibition is -5.91%.
For `CC(=O)c1c(C)n([O-])c2cc(C)ccc2[n+]1=O`, the inhibition was -0.54%.
Take `COc1ccc2c(c1)[n+](=O)c(C(C)=O)c(C)n2[O-]`: the inhibition was 7.33%.
As for `Cc1ccc(NC2c3ncccc3C(=O)N2Cc2ccco2)c(C)c1` (stereo not drawn), the figure is -7.26%; as for `O=C(CCSCCC(=O)N1CCCC1)N1CCCC1`, 0.69%; as for `Cc1c(C)n2c(SCC(=O)NC3CCCCC3)nnc2[nH]c1=O`, 2.36%.
Take `CC(=O)c1c(N2CCN(c3ccc(F)cc3)CC2)nc(=S)n(Cc2ccccc2)c1C`: the inhibition is -9.08%.
As for `CCN(CC)CC(=O)Nc1ccc(-c2ccc(NC(=O)CN(CC)CC)c(OC)c2)cc1OC`, the figure is -5.12%; as for `O=C(O)c1ccc(NC(=O)C(c2ccccc2)c2ccccc2)cc1`, -7.69%; as for `COc1cccc(C2c3[nH]c4ccccc4c3CCN2C(=O)Cn2cncn2)c1OC` (stereo not drawn), -2.77%.
As for `CCN(CC)C(=O)Oc1nnc(SC(C)C)n1-c1ccc(Cl)cc1`, the figure is -0.67%.
As to `O=C(Nc1nc(-c2ccccn2)cs1)c1ccc(Br)s1`, the inhibition is 8.88%.
As for `O=C(Nc1nc(-c2cccs2)cs1)c1ccc(Cl)s1`, the figure is 7.37%; as for `CCOC(=O)c1c(C)[nH]c(C(=O)COC(=O)CNC(=O)c2ccccc2Cl)c1C`, -9.12%.
To `Cc1occc1C(=O)NC(C)C(C)(C)C` (stereo not drawn) belongs 0.78%; to `Cc1ccccc1CSCCC(=O)NCCC1=CCCCC1`, 6.03%.

The values above are taken from PubChem BioAssay AID1863 (Southern Research Specialized Biocontainment Screening …, 2009).
